MCF10A rereplic – DNA re-replication induction in MCF 10a cells. MCF 10A DNA re-replication, Hoechst nuclear intensity, 48 h. Potency, µM (highest dose often 46.1 µM), without a hit: top-dose activity, positive = re-replication, most hits filed as activators. 350,000 tested, 2.9% active. AID 624296; also: % of control where 0% means no effect; nearly all actives have a fitted effect of over 50% in size
SW480 rerep – DNA re-replication induction in SW480 cells. Potency, µM (series often up to 46.1 µM), for the others: at the highest dose re-replication activation, hits mostly activators. 340,000 tested, 1.8% active. SW480 DNA re-replication, Hoechst DNA content imaging, 48 h; also: % of control where 0% means no effect; nearly all actives have a fitted effect of over 55% in size
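Readout is total intensity of Hoechst-stained nuclei, excited at 405 nm and collected at 500-530 nm. Compound treatment lasted 48 hr at 37 C in 5% CO2 before staining.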
KB-3-1 cytotox – KB-3-1 parental cell cytotoxicity | KB-3-1 viability, CellTiter-Glo ATP luminescence, 72 h | Potency, µM (series often up to 46.1 µM), actives largely listed as cytotoxic | 400,000 tested, 1.4% active; also: % is scaled to controls: 0 for no effect and ±100 for the full control effect; nearly all actives have a fitted effect of over 60% in size
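72 h, 37 °C compound treatment of KB-3-1 parental cells; CellTiter-Glo added, 10 min, luminescence read. Data corrected against DMSO-only plates and normalized before curve fitting.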
VP16 counter – inhibits Gal4-VP16 luciferase reporter, ROR gamma counter-screen; Drosophila S2 Gal4-VP16 UAS-luciferase, luminescence, 20 h; Potency, µM (doses to about 53.6 µM), inactives show at the highest dose activity, negative = inhibition, hits mostly inhibitors; 310,000 tested, 3.5% active; AID 2546;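 also: Gal4-VP16 expression switched on by copper sulfate through the metallothionein promoter; % is scaled to controls: 0 for no effect and ±100 for the full control effect; nearly all actives have a fitted effect of over 50% in size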
RORg inh – ROR gamma (mouse) transcription inhibition; P51450; Potency, µM (titrated, usually from 53.6 µM), without a hit: top-dose activity change, negative = inhibition, actives largely listed as inhibitors; AID 2551; 310,000 tested, 5.4% active; Drosophila S2 Gal4-RORgamma UAS-luciferase reporter, 20 h; also: % is scaled to controls: 0 for no effect and ±100 for the full control effect; nearly all actives have a fitted effect of over 60% in size
Target sequence (P51450 whole entry, looked up, the tested form may be a part): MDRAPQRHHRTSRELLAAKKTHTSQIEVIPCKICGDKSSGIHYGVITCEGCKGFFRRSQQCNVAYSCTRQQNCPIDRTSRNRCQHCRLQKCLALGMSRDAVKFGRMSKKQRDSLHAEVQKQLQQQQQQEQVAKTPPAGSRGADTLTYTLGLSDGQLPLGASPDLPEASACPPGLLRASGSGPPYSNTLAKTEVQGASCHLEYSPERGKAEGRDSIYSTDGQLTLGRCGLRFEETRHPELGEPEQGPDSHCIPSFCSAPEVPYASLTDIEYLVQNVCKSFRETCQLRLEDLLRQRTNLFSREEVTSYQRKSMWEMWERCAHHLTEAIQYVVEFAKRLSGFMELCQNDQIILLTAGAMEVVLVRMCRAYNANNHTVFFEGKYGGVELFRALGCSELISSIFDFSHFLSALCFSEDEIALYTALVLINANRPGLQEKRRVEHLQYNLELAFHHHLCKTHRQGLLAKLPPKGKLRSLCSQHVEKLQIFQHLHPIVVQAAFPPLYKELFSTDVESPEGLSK
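Luminescence from a UAS-regulated Photinus luciferase reporter in stably transfected Drosophila Schneider cells is measured; decreased signal marks ROR gamma inhibition. Fusion expression is induced by 700 uM copper sulfate for 20 hr.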
KB-V1 cytotox – kills drug-selected multidrug resistant KB-V1 cells; KB-V1 MDR cells viability, CellTiter-Glo, 72 h; Potency, µM (highest dose often 46.1 µM), usual class: cytotoxic; 400,000 tested, 3.4% active; AID 1347076; also: % is scaled to controls: 0 for no effect and ±100 for the full control effect; nearly all actives have a fitted effect of over 60% in size
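Following 72 h at 37 degrees C with compound, KB-V1 cell viability was read by CellTiter-Glo luminescence, medium being phenol-red-free DMEM plus 10% FBS; concentration-response parameters came from normalized, curve-fitted qHTS data.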
An asterisk follows results filed as active; i = inactive; ? = inconclusive; nt = no result shown; [ ] = another dose, or the depositor's remark. Sampled rows, rich in hits. Any-hit rate of the full collection: about 10%. Calls follow the shape of the dose curve; as a rule, active = well fitted curve in the direction sought with a large enough effect; inconclusive = small, poorly fitted or top-dose-only effect, or another doubt; inactive = no such curve, though single readings can be large; an effect the other way counts as inactive or inconclusive. Potency is read from the fitted curve at half-maximal effect.

SMILES | MCF10A rereplic | SW480 rerep | KB-3-1 cytotox | VP16 counter | RORg inh | KB-V1 cytotox
CCN(CC)c1cc2c(cc1F)c(=O)c(S(=O)(=O)c1ccc(OC)cc1)cn2Cc1ccccc1 | nt | nt | i | nt | nt | i
c1ccc(-c2ccc(-c3cnc4n3CCCCC4)cc2)cc1 | ? | -2% | i | 11µM* | 6.3µM* | ?
Cn1c(=O)c2c(nc(N3CCCC3)n2CC(O)CO)n(C)c1=O (centres undefined) | 5% | 0% | i | 2% | -8% | i
Cc1cc(C)c2nc(Nc3nc(-c4ccccc4)cc(=O)[nH]3)nc(C)c2c1 | ? | 5% | i | 2.2µM* | 0.63µM* | ?
O=S(=O)(c1ccc(NC(=S)N/N=C/c2ccc(O)c(O)c2)cc1)N1CCOCC1 | -3% | ? | i | -12% | -35% | i
Cc1cc(NC(=O)c2cc(-c3ccncc3)nc3c(C)cccc23)no1 | ? | 6.5µM* | 3.3µM* | 0% | -42% | 3.7µM*
O=C(c1ccco1)N1CCN(c2nc(C3CC3)nc3sc4c(c23)CCCC4)CC1 | -5% | -2% | i | 0% | 3% | 21µM*
CC(=O)c1sc(NC(=O)c2ccccc2)nc1-c1ccccc1 | 0.65µM* | -56% | i | -7% | 0% | i
CC(=O)c1cccc(NC(=O)Cn2c(-c3cncs3)nc3ccccc32)c1 | nt | nt | i | nt | nt | i
COc1ccccc1CNC(=O)Cn1c(=O)oc2cc(S(=O)(=O)N3CCC(C)CC3)ccc21 | nt | nt | 18µM* | nt | nt | i
O=C(N/N=C/c1cc(Br)ccc1O)c1ccccc1Cl | ? | ? | ? | 2.5µM* | 0.56µM* | ?
COCCNC(=O)C1=C(N)C(C(=O)Nc2ccc(C)c(S(=O)(=O)N3CCCCC3)c2)SC1=Nc1ccc(C)cc1C (centres undefined) | ? | ? | i | -13% | -11% | i
O=C(NC1CC2CCCC(C1)N2Cc1ccccc1)C1CCCCC1 (centres undefined) | -4% | -164% | i | 7% | -26% | i
Cc1ccc(C)c(OCCOCCn2c(-c3ccc(Br)cc3)nc3ccccc3c2=O)c1C | nt | nt | i | nt | nt | i
O=C(O)CCC(=O)Nc1nc(-c2ccccc2)cs1 | 2% | -3%[9.22 µM] | i | 6% | 3% | i
Cc1ccc(-c2cc(C(=O)Nc3cc(C)on3)c3ccccc3n2)cc1 | 12% | ? | i | -14% | 23% | i
CCCCNCCS(=O)(=O)NCc1ccc(OC)cc1 | -9% | 3% | i | nt | nt | i
CCN(C1CCCCC1)S(=O)(=O)CCNC(=O)c1ccc2c(c1)OCO2 | 4% | 0% | i | nt | nt | i
C=CCN(C(=O)C1CC(=O)N(C2CCCC2)C1)c1nc(-c2ccc(S(C)(=O)=O)cc2)cs1 (centres undefined) | 18% | -9% | 18µM* | nt | nt | 2.9µM*
CCOC(=O)Nc1ccc(S(=O)(=O)N2CCOCC2)cc1 | 5% | -7% | i | 4% | 26% | i
CC(C)(C)c1nc(N2CCN(C(=O)c3ccco3)CC2)c2nnn(Cc3ccccc3)c2n1 | 8.2µM* | ? | ? | 0% | ? | ?
CC(C)OC(=O)Nc1ccc2nc(-c3cscn3)[nH]c2c1 | 9.4µM* | 5.3µM* | nt | ? | ? | nt
Cc1cc(/C=N/NC(N)=O)c(C)n1-c1ccc(F)cc1 | 7% | -1% | i | -6%[10 µM] | -18% | ?
Cc1ccc(-c2nc3cccnc3s2)cc1NC(=O)C1c2ccccc2Oc2ccccc21 | -1% | 1% | i | 11µM* | 13µM* | i
CCOc1ccc(OCC)c(NC(=O)CCc2c(C)nc3c(c2C)c(=O)n(C)c(=O)n3C)c1 | nt | nt | i | nt | nt | i
CCC(C)Sc1cccc(-c2nc3ccc(C)cn3c2NC2CCCCC2)c1 (centres undefined) | ? | -28%[9.22 µM] | i | nt | nt | ?
Cc1ccc2nc(-c3ccc(N4CCOCC4)cc3)c(Nc3ccccc3C)n2c1 | nt | nt | i | nt | nt | i
Cc1nc(Oc2ccccc2)c2ccccc2n1 | 3% | -1% | i | 1% | -27% | i
